Consider 17 compounds from PubChem BioAssay.

Each structure is given as a SMILES string. Active and inactive are the calls of the source. Unless noted, the rule behind the calls is not given here.

Assay [1] has as its system Wnt5a (protein binding on small-molecule microarray). Description: small molecules binding Wnt5a protein – biophysical, small-molecule microarray, 635/667 nm fluorescence, primary screen (AID 1142).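 Note: fluorescence read at 667 nm with signal to noise per printed feature.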 The settings on record: 635 nm fluorescence, higher = more signal.
A short description of assay [2]: ATP-based viability of Huh7 replicon cells – cell-based, CellTiter-Glo luminescence, basal, 48 h, cytotoxicity control for HCV replication inhibitor project, primary screen (AID 1143).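 Note: Huh7 hepatoma cells carrying a hepatitis C replication reporter with no stimulus; test concentration not given here.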 Conditions: higher = more signal, called active from +8 up or from −8 down. For orientation: Replicon systems follow genome replication, usually without infectious particles.
Assay [3] can be described thus: Pseudomonas biofilm growth suppression – PAO1 strain, BacTiter-Glo luminescence, LB-PBS, primary screen (AID 1144). The settings on record: P. aeruginosa PAO1 biofilm, 12 h, higher = more signal.
The nature of assay [4]: basal CRE-LacZ reporter activity in PC12 – cell-based, unstimulated, primary screen (AID 1145). The settings on record: no forskolin, luminescence, 4.5 h, higher = more signal, called active from +8 up or from −8 down.
Assay [5] can be described thus: forskolin-driven CRE-LacZ activity in PC12 – cell-based, CRE-LacZ reporter, forskolin-stimulated, primary screen (AID 1146).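 Note: PC12 cells with 6xCRE LacZ reporter stimulated by forskolin 10 µM; beta-galactosidase reporter signal reflecting CREB driven transcription.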 The settings on record: luminescence, 4.5 h, higher = more signal, called active from +8 up or from −8 down.
Assay [6] concerns the target Streptavidin (Streptomyces avidinii) (UniProt P22629). Nature of the assay: compounds binding control protein streptavidin – biophysical, small-molecule microarray, 635/667 nm fluorescence, artefact control for SMM compound annotation, primary screen (AID 1147).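 Note: signal reflects streptavidin binding to arrayed compounds as a control protein.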 Conditions: higher = more signal.
Assay [7] can be described thus: probe aInhba binding on compound microarray – biochemical, small-molecule microarray, 635/667 nm fluorescence, primary screen (AID 1148).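 Note: score merges 667nm spot fluorescence with signal-to-noise for antibody binding to printed compounds.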 Conditions: higher = more signal.
In assay [8] the target is Torsin-1A (Homo sapiens) (UniProt O14656). Description: TOR1A wild-type binding on microarray – cell lysate, small-molecule microarray, lysate, 635/667 nm, primary screen (AID 1149). Conditions: COS7 hTOR1A-WT lysate, 635 nm fluorescence, higher = more signal.
The target is the same in assay [9]. Description: torsin A mutant lysate binding on microarrays – cell lysate, small-molecule microarray, COS7 lysate, 635/667 nm fluorescence, primary screen (AID 1150).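 Note: score pools 667 nm emission and signal to noise measuring lysate protein binding.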 The settings on record: COS7 hTOR1A mutant lysate, 635 nm fluorescence, higher = more signal.
Assay [10] has as its system Sonic hedgehog protein (Shh). Description: Sonic hedgehog microarray binding compounds – biochemical, small-molecule microarray, 635/667 nm fluorescence, primary screen (AID 1151).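 Note: Shh protein binding to compounds spotted on small-molecule microarray slides; score combines spot fluorescence intensity with signal-to-noise across triplicate slides.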 The settings on record: 635 nm fluorescence, higher = more signal.

Chain of Torsin-1A (Homo sapiens) (O14656 whole entry, looked up): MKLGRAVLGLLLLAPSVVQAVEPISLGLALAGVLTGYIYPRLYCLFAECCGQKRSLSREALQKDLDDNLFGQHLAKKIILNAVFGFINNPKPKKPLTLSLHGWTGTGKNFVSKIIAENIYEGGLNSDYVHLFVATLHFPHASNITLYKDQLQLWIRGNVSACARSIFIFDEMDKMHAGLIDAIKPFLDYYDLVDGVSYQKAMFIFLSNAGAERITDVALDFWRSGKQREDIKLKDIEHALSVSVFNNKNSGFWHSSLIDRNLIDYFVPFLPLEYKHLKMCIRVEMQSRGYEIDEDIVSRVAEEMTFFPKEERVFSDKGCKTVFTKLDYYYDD
Chain of Streptavidin (Streptomyces avidinii) (P22629 whole entry, looked up): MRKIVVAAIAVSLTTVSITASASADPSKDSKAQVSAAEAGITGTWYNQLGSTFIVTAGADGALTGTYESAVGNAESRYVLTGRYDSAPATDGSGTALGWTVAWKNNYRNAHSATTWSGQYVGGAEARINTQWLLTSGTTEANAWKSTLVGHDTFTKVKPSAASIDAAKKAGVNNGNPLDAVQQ

For `COCCOC(=O)N1C(=O)[C@@]2(c3cc(C#CC4(O)CCCCCC4)ccc31)[C@H](c1ccccc1OCCO)N1[C@H](c3ccccc3)[C@H](c3ccccc3)OC(=O)[C@H]1[C@@H]2C(=O)N1CCc2cc(OC)c(OC)cc2C1`, the composite z-score in assay [1] is 0.305; in assay [6] it was 0.738; in [7], -0.0496; in assay [8], 0.0651; in [9] it was 0.336; in assay [10] it was 1.11. Further, the z-score was -3.17 (inactive) in [2], -0.665 (inactive) in assay [3], -1.29 (inactive) in assay [4] and 1.03 (inactive) in assay [5].

With `O=C1C2C=CC(C(O)COCc3ccccc3)N(Nc3ccc([N+](=O)[O-])cc3)C2C(=O)N1c1ccccc1` (stereo not given), the composite z-score in assay [1] came to 0.43; in assay [6] it was 0.464; in assay [7], 0.0743; in assay [8], 0.272; in [9], 0.165; in assay [10], 0.57. In addition, the z-score in assay [2] was -3 (inactive); in assay [3], -1.83 (inactive); in [4], -0.275 (inactive); in assay [5], 0.788 (inactive).

Turning to `COC(=O)c1c(CC[C@@H](CO)NC(=O)NCCc2c[nH]c3ccccc23)oc(C(=O)Cc2ccccc2)c1C(=O)OC`, the composite z-score in assay [1] was -0.229; in [6], -0.322; in assay [7], -0.188; in assay [8], 0.207; in assay [9], 0.0487; in [10] it was 0.0213. The z-score in assay [2] was -0.195 (inactive); in assay [3] it was 0.604 (inactive); in assay [4] it was 1.37 (inactive); in assay [5], -0.713 (inactive).

As to `O=C1O[C@@H](c2ccccc2)[C@@H](c2ccccc2)N2[C@@H](c3ccc(OCCO)cc3)[C@]3(C(=O)Nc4ccc(C#CCCO)cc43)[C@@H](C(=O)NC[C@H](O)c3ccccc3)[C@H]12`, the composite z-score in assay [1] amounted to 0.425; in [6] it was 0.477; in assay [7], 0.288; in assay [8], 0.458; in assay [9], 0.652; in assay [10], 1.88. The z-score was -0.673 (inactive) in assay [2], -0.703 (inactive) in assay [3], -0.141 (inactive) in assay [4] and 0.119 (inactive) in [5].

Consider `CCOC(=O)C1=CC[C@@H](c2ccc(C(F)(F)F)cc2)N(S(=O)(=O)c2ccc(C)cc2)[C@H]1c1ccccc1`, for which the composite z-score in [1] was found to be 0.328; in assay [6], 1.5; in assay [7], 0.316; in assay [8], 0.504; in assay [9], 0.658; in assay [10], 0.0252. In addition, the z-score in [2] is -4.89 (inactive); in assay [3] it was 1.43 (inactive); in [4], 0.986 (inactive); in [5] it was -0.052 (inactive).

As for `CC(C)CN1C(=O)[C@@]2(c3ccc([N+](=O)[O-])cc3)CC(=O)N(C3CCCCC3)[C@@H]2c2ccc(CO)cc21`, the composite z-score in assay [1] was -0.409; in assay [6] it was -0.471; in [7], -0.237; in [8] it was -1.32; in assay [9], -1.67; in [10] it was -0.939. Further, the z-score was -0.159 (inactive) in assay [2], -0.927 (inactive) in [3], -0.502 (inactive) in assay [4] and 0.241 (inactive) in [5].

As for `Cc1c(NC(=O)/C(C#N)=C/c2cccc([N+](=O)[O-])c2)c(=O)n(-c2ccccc2)n1C`, the composite z-score in assay [1] is 0.233; in assay [6], 0.891; in [7], -0.0774; in assay [8], 0.659; in assay [9], 1.12; in assay [10], 0.478. Also, the z-score in [2] was -3.67 (inactive); in assay [3] it was -1.97 (inactive); in [4] it was -0.554 (inactive); in [5] it was -1.47 (inactive).

With `COc1ccc(C(O)C2C=CC3C(=O)N(C)C(=O)C3N2N(c2ccccc2)c2ccccc2)c2ccccc12` (stereo not given), the composite z-score in [1] amounted to 0.151; in assay [6], 0.797; in assay [7], 0.0342; in assay [8], 0.415; in [9], 0.526; in assay [10], 1.11. In addition, the z-score in assay [2] was 0.497 (inactive); in assay [3], -0.347 (inactive); in [4] it was 0.246 (inactive); in [5] it was 1.1 (inactive).

Turning to `C#CCNCc1ccccc1`, the composite z-score was -0.0766 in assay [1]; 0.202 in assay [6]; -0.134 in [7]; 0.335 in assay [8]; 0.442 in [9]; 0.442 in [10]. In addition, the z-score was -0.0359 (inactive) in assay [2], 1.16 (inactive) in assay [3], -0.882 (inactive) in [4] and 0.531 (inactive) in assay [5].

For `C#CCN1[C@H](/C=C/C2CC2)[C@H](Cc2ccccc2)OC(=O)[C@@H]1Cc1ccccc1`, the composite z-score is -0.18 in [1]; -0.929 in [6]; -0.0675 in assay [7]; 0.349 in assay [8]; 0.429 in [9]; 1.12 in assay [10]. The z-score was -3.28 (inactive) in [2], 0.854 (inactive) in assay [3], 1.04 (inactive) in [4] and 1.29 (inactive) in assay [5].

Take `O=C1NC(=O)C2C1C=CC(C(O)c1ccc(-c3ccccc3)s1)N2Nc1ccc(Cl)cc1Cl` (stereo not given): the composite z-score is 0.289 in [1]; 1.34 in [6]; 0.0569 in assay [7]; 0.344 in assay [8]; 0.14 in [9]; -0.82 in [10]. In addition, the z-score in assay [2] was -1.1 (inactive); in assay [3] it was -1.77 (inactive); in assay [4] it was -0.136 (inactive); in [5] it was -0.128 (inactive).

For `C=C(CCCC)/C(=C/C[C@H](OC(=O)c1ccncc1)c1ccc(OCCO)cc1)c1cc(C(=O)OC)ccc1OC`, the composite z-score in assay [1] was 0.355; in assay [6], 0.0399; in [7], 0.0104; in [8] it was 0.404; in [9], 0.102; in [10], 1.96. Besides, the z-score in assay [2] is -4.81 (inactive); in assay [3] it was 0.282 (inactive); in [4], 5.11 (inactive); in [5], -0.366 (inactive).

As to `COCC(=C=CC[C@H](O)c1cccc(OCCO)c1)C[C@H](O)c1cc(Cl)cc(Cl)c1O`, the composite z-score was 0.556 in assay [1]; -0.128 in assay [6]; 0.0104 in assay [7]; 1.06 in [8]; 0.878 in [9]; 1.77 in assay [10]. The z-score was -0.465 (inactive) in assay [2], -0.494 (inactive) in [3], 10 (active) in assay [4] and 0.32 (inactive) in assay [5].

Take `NCCCCCCNC(=O)[C@H]1C[C@H]2C(=O)N[C@@H](Cc3ccccc3)C(=O)N2[C@H]1c1cccc(OCCO)c1`: the composite z-score is -0.0371 in assay [1]; 1.09 in assay [6]; -0.128 in [7]; 1.24 in assay [8]; 0.916 in [9]; 0.16 in assay [10]. The z-score was 0.173 (inactive) in assay [2], -0.687 (inactive) in assay [3], -0.545 (inactive) in [4] and -0.711 (inactive) in [5].

As to `CCOC(=O)C[C@H]1[C@H](OC(=O)c2ccc(-c3ccccc3)cc2)[C@@H](NC(=O)c2ccccc2)c2cc(OCCCO)ccc2N1C(=O)c1ccc2ccccc2n1`, the composite z-score in assay [1] was 0.278; in assay [6], 0.255; in assay [7], 0.368; in [8], 0.181; in assay [9] it was 0.757; in [10] it was -0.0315. The z-score in assay [2] is 0.775 (inactive); in [3] it was 0.577 (inactive); in [4] it was -0.882 (inactive); in [5], -0.127 (inactive).

For `O=C1NC(=O)C2C1C=CC(C(O)C=Cc1ccc([N+](=O)[O-])cc1)N2Nc1ccc(Cl)cc1Cl` (stereo not given), the composite z-score in [1] was 0.28; in [6], 1.14; in assay [7], 0.317; in assay [8] it was 0.339; in [9] it was 0.417; in [10] it was -0.08. For the same compound, the z-score in [2] was 0.099 (inactive); in assay [3] it was -0.402 (inactive); in assay [4] it was 0.253 (inactive); in [5] it was 0.342 (inactive).

With `O=C(O)C1N=C(c2ccc(OCCCO)cc2)N(c2ccccc2)O1` (stereo not given), the composite z-score was 0.222 in assay [1]; 0.926 in [6]; -0.166 in assay [7]; 0.666 in assay [8]; 1.72 in assay [9]; 0.287 in assay [10]. For the same compound, the z-score was -0.205 (inactive) in assay [2], 1.3 (inactive) in [3], 0.101 (inactive) in [4] and 1.16 (inactive) in assay [5].
